Shown are actives, neighbours in structure and some others; about 11% of the full set was active somewhere.
HPGD inh = inhibitors of human 15-hydroxyprostaglandin dehydrogenase (HPGD) | P15428 | purified HPGD, NADH fluorescence kinetic, PGE2 substrate | Potency, µM, for the others: top-dose activity change, negative = inhibition, hits mostly inhibitors | 150,000 compounds, 4.3% hits | AID 894; note: potency is the fitted concentration of half-maximal effect
Target sequence (P15428 whole entry, looked up): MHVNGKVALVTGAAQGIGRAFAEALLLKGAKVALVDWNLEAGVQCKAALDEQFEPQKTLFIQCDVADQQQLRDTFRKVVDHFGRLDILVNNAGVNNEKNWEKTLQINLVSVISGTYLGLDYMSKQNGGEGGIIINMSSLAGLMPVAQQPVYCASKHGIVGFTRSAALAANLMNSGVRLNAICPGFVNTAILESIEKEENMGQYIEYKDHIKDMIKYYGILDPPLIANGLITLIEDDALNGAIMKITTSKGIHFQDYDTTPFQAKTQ
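20 nM HPGD preincubated 15 min at room temperature with compound in 50 mM Tris-HCl pH 8, 0.01% Tween 20. Started with 1 mM NAD+ and 30 uM prostaglandin E2; NADH fluorescence (360/450 nm) read 5 times over 30-s intervals, last minus first.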
PNC assembly inh = perinucleolar compartment assembly inhibition. PC3M PTB-GFP, PNC prevalence imaging, 16 h; hits give low values. 140,000 compounds, 3.1% hits. activity change (PNC), negative = inhibition, % at 10 µM;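 active = readout at or below -70, meaning at least 70% loss of cells showing the perinucleolar compartment, a nuclear body marking cancer cells; inconclusive = readout between -30 and a set limit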;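 note: plate controls were DMSO wells for no effect and camptothecin positive control wells for full effect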
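Compounds are pinned in duplicate onto adhered PC3M cells stably expressing GFP-tagged PTB and incubated 16 h at 37 C. Cells are then fixed, nuclei stained with Hoechst, and PNC-positive cells counted.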
KDM4E inh = JMJD2E (human) inhibition | JMJD2E catalytic domain, FDH-coupled NADH fluorescence (FDH is formaldehyde dehydrogenase) | Potency, µM (highest dose often 57.1 µM), without a hit: at the top dose activity change, negative = inhibition, actives largely listed as inhibitors | 230,000 compounds, 1.6% hits | B2RXH2 | AID 2147;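 note: potency is the fitted concentration of half-maximal effect; 0% = wells with enzyme and -100% = buffer wells without enzyme; nearly all actives have a fitted effect of over 50% in size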
Target sequence (B2RXH2 1-337 limits assumed): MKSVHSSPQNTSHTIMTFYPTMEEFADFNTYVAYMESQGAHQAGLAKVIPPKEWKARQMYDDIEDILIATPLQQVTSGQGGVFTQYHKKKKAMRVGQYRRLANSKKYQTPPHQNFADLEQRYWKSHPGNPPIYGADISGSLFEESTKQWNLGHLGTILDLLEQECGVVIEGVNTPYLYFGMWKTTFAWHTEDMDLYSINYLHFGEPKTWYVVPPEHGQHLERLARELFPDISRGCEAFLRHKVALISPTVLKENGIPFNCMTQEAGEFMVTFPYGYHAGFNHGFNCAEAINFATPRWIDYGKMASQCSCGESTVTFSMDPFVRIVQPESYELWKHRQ
ALDH1A1 block = blocks purified human ALDH1A1 activity. P00352. Purified ALDH1A1, NADH fluorescence, propionaldehyde substrate. Potency, µM (series often up to 75.3 µM), inactives show top-dose activity, negative = inhibition, most hits filed as inhibitors. 220,000 compounds, 7.3% hits. AID 1030;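 note: potency is the fitted concentration of half-maximal effect; plate controls were no enzyme wells and a reference inhibitor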
The depositor's hits bear a star; ? = inconclusive; nt = not tested or not shown; [ ] = another dose, or the depositor's remark. Unless noted, calls come from the whole dose curve; as a rule, active = well fitted inhibition curve with a large enough effect (not every such curve was filed as active); inconclusive = small, poorly fitted or top-dose-only effect, or another doubt; inactive = no such curve, though single readings can be large or run the other way. Unless noted, % is set by controls: 0 for no effect and ±100 for the full control effect.

SMILES | HPGD inh | PNC assembly inh | KDM4E inh | ALDH1A1 block
Cc1nc2ccccc2c2oc(C(=O)N3CCN(C(=O)c4ccco4)CC3)cc12 | -22% | 27 | -6% | ?
COc1cc(NC(=O)c2cccs2)c(C(=O)OCC(=O)c2cc(C)n(-c3ccccc3)c2C)cc1OC | ? | -11 | 3% | -1%
Cc1ccc(/C=N/c2sc3c(c2C#N)CCC3)s1 | -22% | -9 | ? | 25µM*
NNC(=O)[C@@H](O)[C@H](O)[C@H](O)CO | 1% | nt | nt | 5%[13.5 µM]
CCOc1cc(C=C(C#N)C#N)ccc1Oc1ccc([N+](=O)[O-])cn1 | nt | nt | ? | 3.2µM*
COC(=O)c1ccc(-c2nc3cc(N)ccc3o2)cc1 | -9% | 19 | -2% | -1%
O=C(CCNS(=O)(=O)c1cccc2nsnc12)NC1CCN(Cc2ccccc2)CC1 | -19% | -112* | 0% | 5%
CC(=O)c1cccc([N+](=O)[O-])c1 | -13% | nt | nt | 28µM*
COCCn1c(SCc2cc(C(C)=O)ccc2OC)nc2cc(Cl)ccc2c1=O | -3% | -17 | -4% | 18µM*
COc1ccc(-n2c(SC(C)C(=O)Nc3ncc(Cl)cc3Cl)nc3ccccc32)cc1 (stereo unspecified) | -24% | -111* | ? | ?
COc1cc(C=O)ccc1OCCSc1ccc(Cl)cc1 | 11µM* | 68 | -3% | ?
CCCCCOc1ccc2oc(=O)c3c(c2c1)CCCN3C(=O)CN1CCCC(C(=O)OCC)C1 (stereo unspecified) | -12% | 40 | -16% | 25µM*
COCCCC1CCN(Cc2cn[nH]c2-c2cc(OC)c(OC)c(OC)c2)CC1 | nt | nt | 5% | -2%
O=C(c1ccc2c(c1)OCCO2)N1CCCC(CNS(=O)(=O)c2cccs2)C1 (stereo unspecified) | nt | nt | 5% | 2.2µM*
Oc1ccc(/C=N/Nc2ncc(Br)cn2)c(O)c1 | ? | 47 | 11µM* | -3%
COc1ccc(NC(=O)/C(Cl)=C(/Cl)S(=O)Cc2ccccc2Cl)cn1 (stereo unspecified) | nt | nt | -1% | 0.63µM*
CN1CCc2nc(N)nc(-c3nc(N)nc4c3CN(C)CC4)c2C1 | -1% | nt | nt | 3%[13.5 µM]
O=C(CCCCCCN1C(=O)c2ccccc2C1=O)NC1CCCCC1 | 4.5µM* | 2 | -6% | -3%
COc1ccccc1CN=C1NC(=O)C(CC(=O)Nc2ccc(C(C)=O)cc2)S1 (stereo unspecified) | nt | nt | 1% | nt
CCc1nnc(NS(=O)(=O)c2ccc(NC(=S)NC(=O)c3ccc(Br)cc3)cc2)s1 | 14µM* | -5 | -3% | -7%
CCC(C)(C)C1CCc2nc3ccccc3c(C(=O)OC(C)C(=O)Nc3c(C)n(C)n(-c4ccccc4)c3=O)c2C1 (stereo unspecified) | -1% | -8 | -2% | -11%
CCS(=O)(=O)c1nnnn1-c1ccccc1S(C)(=O)=O | -5% | -117* | 10% | ?
CN(C)c1nc(=NCc2ccco2)ss1 | nt | nt | 3% | 10µM*
N#C/C(=C\c1ccc(O)c(Br)c1)C(=O)NCc1ccccc1 | nt | nt | 2% | ?
C=CCNC(=O)c1ccc(S(=O)(=O)CC)c(Cl)c1Cl | nt | nt | 8% | -3%
SMILES | HPGD inh | PNC assembly inh | KDM4E inh | ALDH1A1 block
O=C(Nc1ccc(N2CCCCC2)c(Cl)c1)c1ncn[nH]1 | 13µM* | ? | 1% | -6%
COC(=O)C1=C(Nc2cc(Cl)cc(Cl)c2)CSC1 | nt | nt | -3% | nt
CCOc1ccc(C(=O)c2cnc3ccccc3c2N2CCN(CC)CC2)cc1 | nt | nt | -11% | 8.9µM*
COc1cccc2c(SCC(=O)N/N=C/c3ccccc3)cc(C)nc12 | nt | -23 | -10% | -6%
COc1cc(SC)ccc1C(=O)Nc1ccon1 | -23% | ? | -7% | 20µM*
O=C(O)c1cccnc1SC1CC(=O)N(Cc2ccccc2)C1=O (stereo unspecified) | -3% | 23 | 2% | -9%
COc1ccc2[nH]cc(C(=O)CN3CCN(C4CCCCC4)CC3)c2c1 | -10% | 22 | -4% | 25µM*
CCN(CC)c1ccc(C(=O)NC(=S)Nc2cc(S(=O)(=O)N3CCOCC3)ccc2-n2cncn2)cc1 | -13% | 7 | ? | -6%
COC(=O)C1=C(C)NC(=S)NC1c1sccc1C (stereo unspecified) | nt | nt | 2% | 11µM*
CC(C)Cc1nc(S(=O)(=O)c2ccc(Cl)cc2)c(N2CCOCC2)o1 | -6% | 18 | -21% | ?
CNC(=S)N/N=C/c1cn(CCOc2cccc(OC)c2)c2ccccc12 | 16µM* | 16 | ? | ?
Clc1cccc(CSc2ccc(-c3ccco3)nn2)c1 | nt | nt | -22% | 25µM*
C[N@+]1(CCC(=O)c2ccccc2)CC[C@H]2CC[C@H](C2)C1 | -5% | nt | nt | -8%[13.5 µM]
Cc1cc2c(cc1C)NC(c1c(C)n(C)n(-c3ccccc3)c1=O)C1=C(CC(C)(C)CC1=O)N2 (stereo unspecified) | -19% | 34 | ? | 22µM*
Cc1n[nH]c(=O)nc1N/N=C/c1ccc(O)c([N+](=O)[O-])c1 | -17% | -12 | -11% | ?
Cc1ccc(Oc2c(CO)c(-c3ccccc3)nn2C)cc1 | nt | nt | -8% | 3%
CCOC(=O)NC(O)C(=O)c1cccs1 (stereo unspecified) | -13% | ? | -3% | -6%
CCOc1ccc(/C(O)=C2\C(=O)C(=O)N(c3cc(C)on3)C2c2ccccc2OC)cc1 (stereo unspecified) | ? | ? | -4% | 22µM*
CC(CN(C)C)NC(=O)c1ccc(Cc2nc3ccccc3[nH]2)cc1 (stereo unspecified) | -1% | nt | nt | 18%
Cc1ccc(C2CN(C)C3(C(=O)Nc4ccccc43)C23COc2ccccc2C3=O)cc1 (stereo unspecified) | -12% | 46 | 6% | -14%
O=c1cc(CSc2nnc(Nc3ccccc3)s2)nc2sccn12 | 18µM* | 8 | 5% | -3%
COc1cccc(-c2nccc(NCc3cccc(C)c3)n2)c1 | -11% | nt | -14% | 15%
COC(=O)c1ccccc1NC(=O)CSc1nnc(Cc2ccc(Cl)cc2)o1 | 28µM* | ? | -13% | 20µM*
N/C(=N\OC(=O)N1c2ccccc2Sc2ccccc21)c1ccccc1 | 18µM* | ? | 0% | 8%
COCCN1C=C2C(=O)C(C)(OC(=O)CCC(=O)OC)C(=O)C(Br)=C2C=C1c1ccc(OC)cc1 (stereo unspecified) | -8% | nt | ? | -12%[13.5 µM]
SMILES | HPGD inh | PNC assembly inh | KDM4E inh | ALDH1A1 block
C=Cc1ccc(CSc2cc(C)nc3nc(C)nn23)cc1 | nt | nt | -1% | nt
CC(C)(C)OC(=O)N1CCN(C(=O)c2cccnc2Cl)CC1 | nt | nt | 8% | 7%
CCOC(=O)COc1cccc2c(=O)n(CC(=O)N3CCc4ccccc43)ccc12 | -12% | -111* | -5% | -5%
O=C1/C(=C/c2ccccc2)Nc2ccccc21 | 18µM* | 25 | -10% | -8%
Cc1ccc(Sc2cc(Cl)nc(N)n2)cc1 | 0% | -11 | 8% | 11%
COc1ccc(N2CCN(Cc3nc(-c4ccccc4)no3)CC2)cc1 | nt | nt | 5% | -1%
CCC(=O)NNc1ccc(Br)cc1 | nt | nt | -3% | -2%
S=C1N(c2ccccc2)C(c2ccc(Br)cc2)N2CCCN12 (stereo unspecified) | nt | nt | -16% | -6%
C/C(N)=C(/C#N)C(=O)CSc1nc2ccccc2c(=O)n1-c1ccc(C)cc1 | -20% | -26 | 1% | ?
CCOC(=O)C1CCCN(C(=S)Nc2ccc(OC)cc2)C1 (stereo unspecified) | nt | nt | -6% | -1%
Cn1c(-c2c(N)n(C3CCCC3)c3nc4ccccc4nc23)nc2ccccc21 | -11% | -94* | -7% | 5%

Assay outcomes from PubChem.
